From PubChem BioAssay
The list is not random: actives were taken first. Their share in the collection is about 2.9%.
N-glyco inh: blocks N-linked glycosylation in D54 reporter cells; AID 588692; hit rate 0.23% among 360,000; reporter increase, % at 12.5 µM; D54 ERlucT glycosylation luciferase reporter, 24 h; percent of 100 nM tunicamycin response;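 active means mean luciferase reporter signal, scaled so untreated is 0 and the glycosylation-blocking control 100, at or above a set limit in every replicate; inconclusive means mean reaches the limit but not every replicate does; inactive means mean below the limit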;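 further: luciferase carries N-glycosylation sites so blocking glycosylation raises the light; 0% = median of neutral control wells and 100% = median of 100 nM tunicamycin wells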
PvdQ inh: P. aeruginosa PvdQ acylase inhibition; purified PvdQ acylase, fluorescence plate reader; inhibition, % at 10 µM; hit rate 0.063% among 340,000; in the data active means inhibition above about 30%, passing the limit was not always enough; inconclusive means no clear call, values can overlap the other calls;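 further: 0% = vehicle neutral wells and 100% = reference inhibitor wells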
Wnt bcat act: activators of Wnt/beta-catenin signaling; Wnt/beta-catenin reporter cell assay, activator, plate reader; activation, % at 9.35 µM; hit rate 1.2% among 300,000; in the data active means activation above about 30%, passing the limit was not always enough; inconclusive means no clear call, values can overlap the other calls;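 further: 0% = neutral control wells and 100% = positive control wells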
Vif inh: blocks HIV Vif function | inhibition, % at 7.49 µM | hit rate 0.35% among 340,000 | HEK293T cells, Vif self-association by quenched fluorescence, imaging, 24 h; in the data active means inhibition above about 50%, passing the limit was not always enough; inconclusive means no clear call, values can overlap the other calls; inactive means below about 31%
esBAF inh: SWI/SNF esBAF complex inhibition | hit rate 2% among 350,000 | reporter increase, % at 12.5 µM | AID 602393 | mouse ES cells, Bmi1-luciferase knock-in reporter, 24 h; 100% = twice the neutral-well signal; in the data active means activation above about 40%; inconclusive means no clear call, values can overlap the other calls;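 further: 0% = median of the plate's neutral control wells and 100% = double that signal; a rise in the Bmi1 reporter signal indicates esBAF inhibition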
MITF TRPM1 HTS: MITF TRPM1 promoter activation in melanoma cells; SK-MEL-5 TRPM1-promoter luciferase, 24 h; % of positive control, neutral wells = 0; activation, % at 12.5 µM; hit rate 0.75% among 300,000;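 active means mean activation of at least 80% with every replicate also reaching 80%; inconclusive means mean reaches 80% but some replicate falls short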;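 further: 0% = neutral control wells and 100% = parthenolide positive control wells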
Numbers without * were called inactive; i = inactive; ? = inconclusive; · = no result shown.

SMILES	N-glyco inh	PvdQ inh	Wnt bcat act	Vif inh	esBAF inh	MITF TRPM1 HTS
C[C@H](CO)N1C[C@H](C)[C@@H](CN(C)C(=O)CCC(F)(F)F)OCCCC[C@H](C)Oc2ccc(NC(=O)Nc3ccccc3)cc2C1=O	·	·	·	·	-2	·
O=C(Nc1ccc(Cl)cn1)c1ccccc1F	-8	-9	39*	11	·	30
Cc1ccc(-c2nc3ncccc3o2)cc1NC(=O)c1ccc([N+](=O)[O-])o1	36*	-3	·	11	4	-81
C[C@@H]1COC(=O)[C@H](Cc2ccc(F)cc2)CC/C=C/C[C@@H](CC(=O)N[C@@H](CO)Cc2ccccc2)C(=O)N1	2	-3	-3	-9	-7	5
COc1ccccc1-n1cc(CN2CCc3onc(-c4ccc(Br)cc4)c3C2=O)nn1	·	·	0	·	·	·
CCC(=O)Nc1ccc(C(=O)Nc2cccnc2)cc1	0	-10	5	-4	17	20
COc1cccc(S(=O)(=O)N[C@H]2CC[C@H](CCn3cc(-c4ccccc4)nn3)O[C@H]2CO)c1	·	·	·	·	17	·
O=C(Nc1ccc(Cl)cn1)c1cccc(F)c1	16	8	·	·	14	23
O=C(Nc1ccccc1)Nc1cccc(Cl)c1	-6	-7	·	·	52*	55
NC(=O)C1CCCN(C(=O)CCc2nnc(C3(c4ccc(Cl)cc4)CCC3)o2)C1 (stereo unspecified)	·	-15	-2	·	·	17
CC1CCCCN1C(=O)COC(=O)c1cc(Cl)c2c(c1)OCO2 (stereo unspecified)	2	-21	17	4	55*	?
Cc1ccc(C(=O)Nc2cccc(Oc3ccccc3)c2)o1	-3	-24	·	-20	69*	90*
Cc1ccc(S(=O)(=O)N(C)C[C@@H]2Oc3ccc(NS(=O)(=O)c4ccc(F)cc4)cc3C(=O)N([C@H](C)CO)C[C@H]2C)cc1	·	·	·	·	6	·
C[C@@H]1CN([C@H](C)CO)C(=O)c2cc(-c3ccc(C#N)cc3)cnc2O[C@H]1CN(C)Cc1ccccn1	·	·	·	·	-4	·
Cc1ccc(Cc2c(-c3cccc(Cl)c3)nc3ccc(Br)cn23)cc1	-1	·	40*	·	?	·
Cc1ccc2c(Cl)c(C(=O)NC3CC3)sc2c1	-3	-10	23	1	·	47
C[C@@H](NC(=O)[C@H]1N[C@H]2c3ccc(-c4cncnc4)c(=O)n3C[C@H]2[C@@H]1CO)c1ccccc1	·	·	·	·	4	·
CN(C)S(=O)(=O)Oc1cccc(C(=O)Nc2cccc(Cl)c2)c1	-1	-7	31*	-7	44*	·
O=S(=O)(Cc1ccccc1)N1CCCCN2[C@H](CO)[C@H](c3ccc(-c4cccnc4)cc3)[C@H]2C1	·	·	·	·	-8	·
O=C([C@@H]1[C@@H](CO)[C@@H]2Cn3c(cccc3=O)[C@@H]2N1Cc1ccccc1Cl)N1CCCCC1	·	·	·	·	0	·
CCOc1ccc(-c2nnc(SCC(=O)N3CCCC3)o2)cc1	-2	-10	3	0	53*	28
Cc1noc(C)c1NC(=O)Nc1ccc2c(c1)CC(=O)N([C@H](C)CO)C[C@@H](C)[C@H](CN(C)C(=O)Nc1c(C)noc1C)O2	·	·	·	·	-1	·
CNC(=O)C[C@H]1CC[C@@H]2[C@H](COc3ccc(NC(=O)Cc4cccs4)cc3C(=O)N2C)O1	·	·	·	·	-4	·
CNC[C@@H]1OCCCC[C@H](C)Oc2ccc(NS(=O)(=O)c3ccc(OC)cc3)cc2C(=O)N([C@H](C)CO)C[C@@H]1C	·	·	·	·	3	·
C#CC[N+](C)(C)CCCCCCCCC	30*	-5	-1	-3	·	-13
SMILES	N-glyco inh	PvdQ inh	Wnt bcat act	Vif inh	esBAF inh	MITF TRPM1 HTS
Nc1n[nH]c(-c2ccc(F)cc2)n1	1	-7	1	14	0	·
CCN(CC)c1ccc(/C=C2\SC(N)=NC2=O)cc1	1	-14	0	i	49*	32
CO[C@@H]1CN(C)C(=O)c2cc(NC(C)=O)ccc2OC[C@H](C)N(C(=O)c2ccc(F)cc2)C[C@H]1C	·	·	·	·	0	·
C(=N\Nc1nc2ccccc2[nH]1)/c1ccc2ncccc2c1	45*	9	8	33	-33	·
Cc1cccn2cc(-c3ccccc3)nc12	-10	2	·	3	·	38
O=C(Nc1cccs1)Nc1ccccc1Cl	-3	8	·	-18	44*	14
COc1ccc(C(=O)Nc2ccc3nc(C)c(C)nc3c2)cc1	-2	-15	8	-6	62*	36
c1ccc(-c2ccc(-n3ccnc3)cc2)cc1	0	3	?	8	56*	67
COc1ccc(OC)c(CNc2ccc3c(c2)CCC3)c1	-6	-15	0	-10	46*	·
Cc1c(C(=O)C(C)C)n(C)c2ccccc12	0	2	·	59*	-4	·
